# Assay results as given in PubChem BioAssay AID588726 (The Scripps Research Institute Molecular Screening Center, 2011).
# The whole screen tested about 360,000 compounds, of which about 8,200 (2.3%) were called active. This excerpt belongs to a sample that is enriched for actives. A number with no mark means an inactive call. Cut-off read from the data, not from the text of the source: active = inhibition above about 27%; inactive = the rest.
# Target: Fructose-bisphosphate aldolase (Mycobacterium tuberculosis (strain ATCC 25618 / H37Rv)) (UniProt P9WQA3)
# Experiment: M. tuberculosis aldolase activity blockers – biochemical, fluorescence, strain H37Rv, primary screen (AID 588726);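 note: 0% = vehicle and 100% = reference inhibitor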
# Settings: purified M. tuberculosis FBA, fluorescence read-out, at 1 µM, hits give high values
# Chain of Fructose-bisphosphate aldolase (Mycobacterium tuberculosis (strain ATCC 25618 / H37Rv)) (P9WQA3 whole entry, looked up): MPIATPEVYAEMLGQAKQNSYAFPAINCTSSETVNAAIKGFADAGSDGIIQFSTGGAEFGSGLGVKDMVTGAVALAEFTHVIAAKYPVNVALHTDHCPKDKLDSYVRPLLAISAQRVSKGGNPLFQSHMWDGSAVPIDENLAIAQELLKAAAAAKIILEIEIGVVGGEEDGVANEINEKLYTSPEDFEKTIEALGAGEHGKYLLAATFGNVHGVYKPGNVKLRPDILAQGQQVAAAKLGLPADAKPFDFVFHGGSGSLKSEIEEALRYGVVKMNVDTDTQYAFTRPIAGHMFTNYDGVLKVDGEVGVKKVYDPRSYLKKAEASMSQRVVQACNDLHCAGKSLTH
row,Structure (SMILES),inhibition
1,O=C(NCCCN1CCOCC1)c1cnn2c(-c3ccccc3)cc(-c3ccccc3)nc12,34.3% (active)
2,c1ccc(-c2cn3c(n2)CCc2ccc4cccnc4c2-3)cc1,6.65%
3,COC[C@@H]1NS(=O)(=O)c2ccc(Br)cc2O[C@H]1c1ccccc1,-2.58%
4,O=C1NC(c2cc3c(cc2Cl)OCO3)Oc2ccccc21 (stereo not drawn),0.96%
5,CC(=O)Nc1cccc(-c2ccnc3c2CC(C)(C(=O)NCc2ccccc2)O3)c1 (stereo not drawn),1.41%
6,COc1ccc(CCNC(=O)C(=O)NCC2OCCN2S(=O)(=O)c2ccc(OC)c(C)c2)cc1 (stereo not drawn),-0.91%
7,CN1CCN(c2ccc([N+](=O)[O-])c(Sc3nc4ccccc4[nH]3)c2)CC1,-3.38%
8,OCC1(CO)CC2(C1)CC(CO)(CO)C2,0.01%
9,CC(C)C(=O)N1CCN(c2nc(-c3ccccc3)c3c(c2C#N)CC(C)(C)OC3)CC1,18.4%
10,CC(C)c1ccc(Nc2nnc(SCC(=O)c3nnc(-c4ccccc4)o3)s2)cc1,-2.05%
11,Cc1cc(=O)oc2cc(OC(C)C(=O)NCCc3ccc(S(N)(=O)=O)cc3)ccc12 (stereo not drawn),20.4%
12,CC1(C)CN(c2ccc(-c3ccnc4ncnn34)cc2)C1=O,"809% [above what the read-out allows, likely interference] (active)"
13,COc1ccc2cc(CCl)c(Cl)nc2c1,0.58%
14,CCCN(C(=O)CSc1nnnn1C)c1c(N)n(Cc2ccccc2)c(=O)[nH]c1=O,9.36%
15,O=C(Nc1cccc2ccccc12)NC1CC1,9.02%
16,COc1ccccc1NC(=O)COc1ccc(C(=O)OCC(=O)N(C(C)C)C(C)C)cc1OC,33.2% (active)
17,FC(F)Oc1ccccc1C1CC(c2ccc(Br)s2)Nc2ncnn21 (stereo not drawn),1.95%
18,Cc1cccc2c1-c1sc(C(=O)NCCCN3CCc4ccccc4C3)cc1CO2,90.4% (active)
19,Cc1cc(C(C)(C)C)oc1C(=O)N(CC(=O)NC1CCCC1)Cc1ccc(Cl)cc1,3.61%
20,CC(=O)c1cccc(NC(=O)COc2ccc(S(=O)(=O)N3CCOCC3)cc2)c1,-1.21%
21,COc1ccc2c(c1)CCc1c(C(=O)N3CCCC3)noc1-2,0.6%
22,COc1cccc(Cn2cnc3c([N+](=O)[O-])c(C)c(C)cc32)c1,-3.25%
23,O=C(CSc1ncn[nH]1)Nc1nc2c(F)c(F)c(F)cc2s1,0.81%
24,c1ccc(CSc2ncnc3c2sc2nc(N4CCOCC4)c4c(c23)CCCC4)cc1,3.1%

row,Structure (SMILES),inhibition
1,CC(=O)Nc1ccc(S(=O)(=O)Nc2cc(C)cn(Cc3ccc(C)cc3)c2=O)cc1,-0.45%
2,CC(CN1CCOCC1)c1ccccc1 (stereo not drawn),-0.87%
3,COc1cc(/C=C/c2ccc(/C=C/c3cc(OC)c(OC)c(OC)c3)cc2)cc(OC)c1OC,50.4% (active)
4,CCN(CC)c1ccc(C(=O)c2cnc(/N=C/N(C)C)s2)cc1,-0.9%
5,O=c1c2ccccc2nc(-c2ccccc2)n1-c1ccccn1,-4.31%
6,O=C1OCC2=C1C(c1ccccc1)CC(=O)N2c1cccc(F)c1 (stereo not drawn),-3.03%
7,N#CC1(NC(=O)COc2ccc3oc4ccccc4c3c2)CCCCC1,-0.49%
8,COc1cc2c(-c3ccc4c(c3)OCO4)c(-c3ccsc3)oc(=O)c2cc1OC,2.51%
9,COc1ccc(N2CCN(C(=O)COc3ccc4c(C)cc(=O)oc4c3)CC2)cc1,14.8%
10,CN1CCN(CCCNC(=O)c2ccc(/C=C3\Oc4ccccc4N(Cc4ccc(Cl)cc4)C3=O)cc2)CC1,80.8% (active)
11,Cc1ccc(C(=O)NNC(=O)CSc2nnc3ccccn23)cc1,0.48%
12,COc1ccc(C(=O)OCc2cc(=O)n3ccsc3n2)cc1F,-2.01%
13,Cc1ccsc1C(=O)N[C@@H](C)c1nnc2ccccn12,51.8% (active)
14,Cc1ccc(NC(=O)CN(C)C(=O)c2ccc(Br)o2)cc1,0.61%
15,Cc1ccc(Nc2ccccc2N)cc1,8.06%
16,O=C(NCCCN1CCCC1=O)C(=O)NCC1OCCN1S(=O)(=O)c1ccc(Br)cc1 (stereo not drawn),6.34%
17,N#CCSc1nn(-c2ccc(F)cc2)c(=S)s1,2.99%
18,CCn1ncc(C2=NOC(C(=O)N3CCN(c4ccccc4)CC3)C2)c1C (stereo not drawn),0.67%
19,Cc1cc(N2C(=O)c3ccc(C(=O)NCc4ccccc4)cc3C2=O)no1,0.51%
20,Cc1c(Cc2ccccc2)c(=O)oc2cc(OCC(N)=O)ccc12,65.5% (active)
21,O=C(Nc1ccc([N+](=O)[O-])cc1)C1(c2ccccc2)CCOCC1,-1.46%
22,O=C(COc1ccccc1Cl)Nn1cnnc1,0.49%
23,COCC1CCN(C(=O)c2ccc3oc(Cc4ccccc4)nc3c2)C1 (stereo not drawn),2.73%
24,COc1ccccc1NC(=O)C(CC(=O)O)Cc1cc(C)cc(C)c1 (stereo not drawn),-0.4%
